# From the supplement of paper PMC8728848
# This is one part of a sample in which the strongest signals are shown more often than they occur.
# How the values were obtained:
# Assay in all cases: glycan array binding signal (z-score within array); higher = stronger binding
# Settings in all cases: glycan notation: IUPAC condensed, linker removed
# [1] = molecular target: Fuc(a1-2)Gal(b1-3)GlcNAc(b1-2)Man(a1-3)[Fuc(a1-2)Gal(b1-3)GlcNAc(b1-2)Man(a1-6)]Man(b1-4)GlcNAc(b1-4)GlcNAc
# How it was run: (§1)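 The binding signal is a Z-score computed within each array. Data were drawn from 3228 arrays in the Consortium for Functional Glycomics database, restricted to those with a known protein sequence. Scores were averaged over arrays of the same protein sequence at different concentrations or buffers, and over linkers, and negative values can be taken as non-binding.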
# [2] = molecular target: Fuc(a1-2)Gal(b1-3)[Fuc(a1-4)]GlcNAc(b1-2)Man(a1-3)[Fuc(a1-2)Gal(b1-3)[Fuc(a1-4)]GlcNAc(b1-2)Man(a1-6)]Man(b1-4)GlcNAc(b1-4)[Fuc(a1-6)]GlcNAc(b1-4)[Fuc(a1-6)]GlcNAc
# How it was run: as §1
# [3] = molecular target: Fuc(a1-2)Gal(b1-4)GlcNAc(b1-2)Man(a1-3)[Fuc(a1-2)Gal(b1-4)GlcNAc(b1-2)Man(a1-6)]Man(b1-4)GlcNAc(b1-4)[Fuc(a1-6)]GlcNAc
# How it was run: as §1
# [4] = molecular target: Fuc(a1-2)Gal(b1-4)[Fuc(a1-3)]GlcNAc(b1-2)Man(a1-3)[Fuc(a1-2)Gal(b1-4)[Fuc(a1-3)]GlcNAc(b1-2)Man(a1-6)]Man(b1-4)GlcNAc(b1-4)[Fuc(a1-6)]GlcNAc
# How it was run: as §1
# [5] = molecular target: Fuc(a1-2)[Gal(a1-3)]Gal(b1-4)[Fuc(a1-3)]GlcNAc
# How it was run: as §1
# [6] = molecular target: Fuc(a1-2)[GalNAc(a1-3)]Gal(b1-4)[Fuc(a1-3)]GlcNAc(b1-3)GalNAc
# How it was run: as §1
# [7] = molecular target: Fuc(a1-2)[GalNAc(a1-4)]Gal(b1-4)GlcNAc
# How it was run: as §1
# [8] = molecular target: Fuc(a1-3)[Gal(b1-4)]GlcNAc6S
# How it was run: as §1
# [9] = molecular target: Fuc(b1-3)GlcNAc
# How it was run: as §1
# [10] = molecular target: Gal(a1-3)Gal(b1-3)GlcNAc(b1-2)Man
# How it was run: as §1
# [11] = molecular target: Gal(a1-3)Gal(b1-4)[Fuc(a1-3)]GlcNAc
# How it was run: as §1
# [12] = molecular target: Gal(a1-3)GalNAc
# How it was run: as §1
# [13] = molecular target: Gal(a1-3)[Gal(a1-4)]Gal(b1-4)GlcNAc
# How it was run: as §1
# [14] = molecular target: Gal(a1-4)Gal(b1-4)Glc
# How it was run: as §1
# [15] = molecular target: Gal(b1-3)GalNAc(a1-3)[Fuc(a1-2)]Gal(b1-4)GlcNAc
# How it was run: as §1
# [16] = molecular target: Gal(b1-3)GlcNAc(b1-3)GalNAc
# How it was run: as §1
# [17] = molecular target: Gal(b1-3)GlcNAc6S
# How it was run: as §1
# [18] = molecular target: Gal(b1-3)[Fuc(a1-4)]GlcNAc(b1-2)Man
# How it was run: as §1
# [19] = molecular target: Gal(b1-3)[Fuc(a1-4)]GlcNAc(b1-2)Man(a1-3)[Gal(b1-3)[Fuc(a1-4)]GlcNAc(b1-2)Man(a1-6)]Man(b1-4)GlcNAc(b1-4)[Fuc(a1-6)]GlcNAc
# How it was run: as §1
# [20] = molecular target: Gal(b1-3)[Fuc(a1-4)]GlcNAc(b1-6)GalNAc
# How it was run: as §1
# [21] = molecular target: Gal(b1-4)GlcNAc(b1-3)Gal(b1-4)GlcNAc(b1-2)Man(a1-3)[Gal(b1-4)GlcNAc(b1-3)Gal(b1-4)GlcNAc(b1-2)Man(a1-6)]Man(b1-4)GlcNAc(b1-4)GlcNAc
# How it was run: as §1
# [22] = molecular target: Gal(b1-4)GlcNAc(b1-3)Gal(b1-4)GlcNAc(b1-2)[Gal(b1-4)GlcNAc(b1-3)Gal(b1-4)GlcNAc(b1-6)]Man(a1-6)[Gal(b1-4)GlcNAc(b1-3)Gal(b1-4)GlcNAc(b1-2)Man(a1-3)]Man(b1-4)GlcNAc(b1-4)[Fuc(a1-6)]GlcNAc
# How it was run: as §1
# [23] = molecular target: Gal(b1-4)GlcNAc(b1-3)Gal(b1-4)GlcNAc(b1-3)Gal(b1-4)GlcNAc(b1-2)Man(a1-3)[Gal(b1-4)GlcNAc(b1-3)Gal(b1-4)GlcNAc(b1-3)Gal(b1-4)GlcNAc(b1-2)Man(a1-6)]Man(b1-4)GlcNAc(b1-4)GlcNAc
# How it was run: as §1
# [24] = molecular target: GalNAc(a1-3)GalNAc(b1-3)Gal(a1-4)Gal(b1-4)Glc
# How it was run: as §1
# [25] = molecular target: GalNAc(b1-4)GlcNAc
# How it was run: as §1
# [26] = molecular target: GalNAc(b1-4)GlcNAc(b1-3)GalNAc(b1-4)GlcNAc
# How it was run: as §1
# [27] = molecular target: GlcNAc(a1-4)Gal(b1-4)GlcNAc(b1-3)Gal(b1-4)GlcNAc
# How it was run: as §1
# [28] = molecular target: GlcNAc(b1-3)Gal(b1-4)GlcNAc(b1-2)[GlcNAc(b1-3)Gal(b1-4)GlcNAc(b1-6)]Man(a1-6)[GlcNAc(b1-3)Gal(b1-4)GlcNAc(b1-2)Man(a1-3)]Man(b1-4)GlcNAc(b1-4)GlcNAc
# How it was run: as §1
# [29] = molecular target: GlcNAc(b1-3)Gal(b1-4)GlcNAc(b1-3)Gal(b1-4)GlcNAc(b1-2)Man(a1-3)[GlcNAc(b1-3)Gal(b1-4)GlcNAc(b1-3)Gal(b1-4)GlcNAc(b1-2)Man(a1-6)]Man(b1-4)GlcNAc(b1-4)GlcNAc
# How it was run: as §1
# [30] = molecular target: GlcNAc(b1-3)Gal(b1-4)GlcNAc(b1-3)GalNAc
# How it was run: as §1
# [31] = molecular target: GlcNAc(b1-3)GalNAc
# How it was run: as §1
# [32] = molecular target: Neu5Ac(a2-3)Gal(b1-3)GalNAc6S
# How it was run: as §1
# [33] = molecular target: Neu5Ac(a2-3)Gal(b1-4)GlcNAc(b1-2)[Neu5Ac(a2-3)Gal(b1-4)GlcNAc(b1-4)]Man(a1-3)[GlcNAc(b1-4)][Neu5Ac(a2-3)Gal(b1-4)GlcNAc(b1-2)[Neu5Ac(a2-3)Gal(b1-4)GlcNAc(b1-6)]Man(a1-6)]Man(b1-4)GlcNAc(b1-4)GlcNAc
# How it was run: as §1
# [34] = molecular target: Neu5Ac(a2-3)Gal(b1-4)[Fuc(a1-3)]GlcNAc(b1-2)Man
# How it was run: as §1
# [35] = molecular target: Neu5Ac(a2-3)Gal(b1-4)[Fuc(a1-3)]GlcNAc(b1-3)Gal(b1-4)GlcNAc
# How it was run: as §1
# [36] = molecular target: Neu5Ac(a2-6)Gal
# How it was run: as §1
# [37] = molecular target: Neu5Ac(a2-6)Gal(b1-4)GlcNAc(b1-2)Man
# How it was run: as §1
# [38] = molecular target: Neu5Ac(a2-6)Gal(b1-4)GlcNAc(b1-2)Man(a1-3)[GlcNAc(b1-4)][Neu5Ac(a2-6)Gal(b1-4)GlcNAc(b1-2)Man(a1-6)]Man(b1-4)GlcNAc(b1-4)GlcNAc
# How it was run: as §1
# [39] = molecular target: Neu5Ac(a2-6)Gal(b1-4)GlcNAc(b1-2)[Neu5Ac(a2-6)Gal(b1-4)GlcNAc(b1-4)]Man(a1-3)[GlcNAc(b1-4)][Neu5Ac(a2-6)Gal(b1-4)GlcNAc(b1-4)Man(a1-6)]Man(b1-4)GlcNAc(b1-4)GlcNAc
# How it was run: as §1
# [40] = molecular target: Neu5Ac(a2-6)Gal(b1-4)GlcNAc(b1-3)Gal(b1-4)GlcNAc(b1-3)Gal(b1-4)GlcNAc(b1-2)Man(a1-3)[Neu5Ac(a2-6)Gal(b1-4)GlcNAc(b1-3)Gal(b1-4)GlcNAc(b1-3)Gal(b1-4)GlcNAc(b1-2)Man(a1-6)]GalNAc
# How it was run: as §1
# [41] = molecular target: Neu5Ac(a2-8)Neu5Ac(a2-8)Neu5Ac(a2-3)Gal(b1-4)Glc
# How it was run: as §1
# [42] = molecular target: Neu5Gc(b2-6)Gal(b1-4)GlcNAc
# How it was run: as §1
binder,measurement,setting,value
"YASPKCFRYPNGVLACT [Odorranalectin (Odorrana grahami), B3TFE9_RANGR]",glycan array binding signal (z-score),[1],0.133
same,glycan array binding signal (z-score),[2],1.89
same,glycan array binding signal (z-score),[3],-0.142
same,glycan array binding signal (z-score),[4],3.75
same,glycan array binding signal (z-score),[5],0.56
same,glycan array binding signal (z-score),[6],2.29
same,glycan array binding signal (z-score),[7],-0.278
same,glycan array binding signal (z-score),[8],-0.198
same,glycan array binding signal (z-score),[9],-0.094
same,glycan array binding signal (z-score),[10],-0.387
same,glycan array binding signal (z-score),[11],-0.625
same,glycan array binding signal (z-score),[12],0.618
same,glycan array binding signal (z-score),[13],1.47
same,glycan array binding signal (z-score),[14],0.575
same,glycan array binding signal (z-score),[15],-0.258
same,glycan array binding signal (z-score),[16],-0.188
same,glycan array binding signal (z-score),[17],-0.064
same,glycan array binding signal (z-score),[18],3.92
same,glycan array binding signal (z-score),[19],-0.246
same,glycan array binding signal (z-score),[20],-0.061
same,glycan array binding signal (z-score),[21],7.59
same,glycan array binding signal (z-score),[22],0.555
same,glycan array binding signal (z-score),[23],2.11
same,glycan array binding signal (z-score),[24],-0.385
same,glycan array binding signal (z-score),[25],4.83
same,glycan array binding signal (z-score),[26],0.347
same,glycan array binding signal (z-score),[27],-0.376
same,glycan array binding signal (z-score),[28],8.95
same,glycan array binding signal (z-score),[29],3.67
same,glycan array binding signal (z-score),[30],0.083
same,glycan array binding signal (z-score),[31],-0.315
same,glycan array binding signal (z-score),[32],0.438
same,glycan array binding signal (z-score),[33],-0.481
same,glycan array binding signal (z-score),[34],-0.405
same,glycan array binding signal (z-score),[35],-0.026
same,glycan array binding signal (z-score),[36],-0.415
same,glycan array binding signal (z-score),[37],-0.092
same,glycan array binding signal (z-score),[38],-0.309
same,glycan array binding signal (z-score),[39],-0.055
same,glycan array binding signal (z-score),[40],7.51
same,glycan array binding signal (z-score),[41],-0.429
same,glycan array binding signal (z-score),[42],-0.155
